Among the data in the supplement of paper PMC12024424 are growth reduction values, retold here.

The structures appear in SMILES notation. Where a name gives a salt, the structure may show the parent alone.

The experiment has as its system Staphylococcus aureus Sa2 (MRSA, cystic fibrosis isolate). The experiment can be described thus: growth reduction vs untreated control (viable cell count); higher = stronger antibacterial activity; extreme values may be limits of the assay. Particulars: 0.1 mM; 24 h. The protocol:
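Single-dose screen of the MedChem Express Drug Repurposing Library (0.1 mM, 1% DMSO) against planktonic MRSA S. aureus Sa2 (CF isolate) in TSB in 96-well plates, 37 °C aerobic, 24 h. Assays were run in triplicate and repeated twice.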
As for `C[C@H](CCC(=O)O)[C@H]1CC[C@H]2[C@@H]3[C@H](O)C[C@@H]4C[C@H](O)CC[C@]4(C)[C@H]3CC[C@]12C` [Chenodeoxycholic Acid], the growth reduction is 99%.
Next, `CC(C)(C)[C@@H]1NC(=O)O[C@@H]2CCC[C@H]2OC/C=C/C(F)(F)c2nc3ccccc3nc2O[C@@H]2C[C@@H](C(=O)N[C@]3(C(=O)NS(=O)(=O)C4(C)CC4)C[C@H]3C(F)F)N(C2)C1=O` [Glecaprevir]: 100%; `C[C@H]1O[C@@H](n2cc(F)c(=O)[nH]c2=O)[C@H](O)[C@@H]1O` [Doxifluridine]: 100%; `C#C[C@]1(O)CC[C@H]2[C@@H]3CCc4cc(O)ccc4[C@H]3CC[C@@]21C` [Ethynyl Estradiol]: 100%.
Next, `NC1=NCC2c3ccccc3Cc3ccccc3N12` (stereo not given) [Epinastine]: 100%.
The same measure for `CCCCCCCCOc1ccccc1C(=O)Nc1ccc(C(=O)OCC[N+](C)(CC)CC)cc1` [Otilonium (bromide)]: 100%; for `CCCCc1nc(-c2ccc(OCCCN(CC)CC)cc2)cn1-c1ccc(Oc2ccc(Cl)cc2)cc1` [Azeliragon]: 100%; for `CCCSc1nc(N[C@@H]2C[C@H]2c2ccc(F)c(F)c2)c2nnn([C@@H]3C[C@H](OCCO)[C@@H](O)[C@H]3O)c2n1` [Ticagrelor]: 98%.
The compound `O=c1[nH]c(=O)n([C@H]2C[C@H](O)[C@@H](CO)O2)cc1/C=C/Br` [Brivudine] gave a growth reduction of 100%.
The same measure for `CCN1CCN(Cc2ccc(-c3cc4c(N[C@H](C)c5ccccc5)ncnc4[nH]3)cc2)CC1`: 100%; for `COCC[n+]1c2c(n(Cc3cnccn3)c1C)C(=O)c1ccccc1C2=O` [Sepantronium (bromide)]: 100%; for `CCOC(=O)N1CCC(=C2c3ccc(Cl)cc3CCc3cccnc32)CC1` [Loratadine]: 100%.
The same measure for `CC/C(=C(\c1ccccc1)c1ccc(OCCN(C)C)cc1)c1ccccc1` [Tamoxifen (Citrate)]: 100%.
The same measure for `O=C(NCc1c(F)cc(F)cc1F)c1cn2c(c(O)c1=O)C(=O)N1[C@H]3CC[C@H](C3)O[C@@H]1C2` [Bictegravir]: 100%; for `Cc1cccc(/C=N/Nc2cc(N3CCOCC3)nc(OCCc3ccccn3)n2)c1` [Apilimod (mesylate)]: 93%; for `Clc1ccc(COC(Cn2ccnc2)c2ccc(Cl)cc2Cl)c(Cl)c1` (stereo not given) [Miconazole (nitrate)]: 100%.
The compound `C[C@@H](NCCCc1cccc(C(F)(F)F)c1)c1cccc2ccccc12` [Cinacalcet] registered a growth reduction of 100%.
The same measure for `COc1cc(C)c2c(Oc3cccc(C(F)(F)F)c3)c(OC)cc(NC(C)CCCN)c2n1` (stereo not given) [Tafenoquine (Succinate)]: 100%; for `Cc1noc(-c2ccc(-c3ccc(C4(C(=O)O)CC4)cc3)cc2)c1NC(=O)O[C@H](C)c1ccccc1`: 100%.
Next, `Cc1nc(C(=O)NCC(=O)O)c(O)c2ccc(Oc3ccccc3)cc12` [Roxadustat]: 98%; `OCCN1CCN(CC/C=C2/c3ccccc3Sc3ccc(C(F)(F)F)cc32)CC1` [Flupentixol dihydrochloride]: 100%; `CN1CCCC(CC2c3ccccc3Sc3ccccc32)C1` (stereo not given) [Metixene hydrochloride hydrate]: 100%.
In the case of `O=C(O)c1ccc2nc(-c3cc(Cl)cc(Cl)c3)oc2c1` [Tafamidis meglumine], the growth reduction came out at 98%.
Next, `Cn1cc(-c2ccncc2)c(-c2ccc(OCc3ccc4ccccc4n3)cc2)n1` [Mardepodect (hydrochloride)]: 97%; `Cc1ccc(C(=O)c2cc(O)c(O)c([N+](=O)[O-])c2)cc1` [Tolcapone]: 100%; `Cc1ccc(-n2[nH]c(C)c(N=Nc3cccc(-c4cccc(C(=O)O)c4)c3O)c2=O)cc1C` [Eltrombopag]: 100%.
Next, `CN(C)C(=O)/C=C/CNCCOc1ccc(/C(=C(/CC(F)(F)F)c2ccccc2)c2ccc3[nH]nc(F)c3c2)cn1`: 100%; `CCCCN(CCCC)C(=O)CN1C[C@H](c2ccc3c(c2)OCO3)[C@@H](C(=O)O)[C@@H]1c1ccc(OC)cc1` [Atrasentan (hydrochloride)]: 98%; `Clc1ccc(Nc2nnc(Cc3ccncc3)c3ccccc23)cc1` [Vatalanib (dihydrochloride)]: 100%.
Next, `C=C[C@@](C)(/C=C/c1ccc(O)cc1)CCC=C(C)C` [Bakuchiol]: 100%; `O=C(NCc1ccc(Oc2ccccc2)cc1)c1nc(-c2cc(Br)c(O)c(Br)c2)no1`: 100%.
Compound `CCN(C/C=C\c1ccc(C2CCCCC2)c(Cl)c1)C1CCCCC1` showed a growth reduction of 99%.
`COc1ccc(Cl)c(Nc2nc3ccccc3nc2NS(=O)(=O)c2cccc(NC(=O)C(C)(C)N)c2)c1` [Pilaralisib] returned a growth reduction of 100%.
Compound `Oc1c(Br)cc(Br)c2cccnc12` [Broxyquinoline] displayed a growth reduction of 100%.
For `CS(=O)(=O)c1cc(F)cc2c3c(n(Cc4ccc(Cl)cc4)c12)[C@@H](CC(=O)O)CC3` [Laropiprant], the growth reduction was found to be 99%.
The same measure for `Fc1ccc(C(c2ccc(F)cc2)N2CCN(C/C=C/c3ccccc3)CC2)cc1` [Flunarizine (dihydrochloride)]: 98%.
The same measure for `C=C[C@@H]1C[C@]1(NC(=O)[C@@H]1C[C@@H]2CN1C(=O)[C@H](C(C)(C)C)NC(=O)O[C@@H]1C[C@H]1CCCCCc1nc3ccc(OC)cc3nc1O2)C(=O)NS(=O)(=O)C1CC1` [Grazoprevir potassium salt]: 100%.
`CC1(C)CCC2=C(O1)c1ccccc1C(=O)C2=O` [β-Lapachone] gave a growth reduction of 100%.
Next, `Cc1ccc(NC(=O)C2(c3ccc4c(c3)OC(F)(F)O4)CC2)nc1-c1cccc(C(=O)O)c1` [Lumacaftor]: 96%.
As for `CCCCN(CCCC)CCC(O)c1cc2c(Cl)cc(Cl)cc2c2cc(C(F)(F)F)ccc12` (stereo not given) [Halofantrine hydrochloride], the growth reduction came out at 94%.
